Hits are enriched below; roughly 3.4% of the tested compounds scored in any of these assays.
Env fusion inh – inhibitors of HIV-1 Env-driven cell-cell fusion, primary screen, HeLa-JRFL effector, CEM21 target cells, luciferase; inhibition, % at 12.3 µM; 360,000 compounds, 1.1% hits; AID 651610, 2012;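 active means mean replicate inhibition score of at least 50 and every replicate individually at or above 50; inconclusive means only one of the two criteria met; inactive means mean below 50 and not all replicates reaching 50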;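 further: 0% = plate neutral controls and 100% = maraviroc near 300 nM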
MITF TRPM1 HTS – activators of MITF-driven TRPM1 promoter reporter, primary screen, cell-based, SK-MEL-5, luciferase, single point; SK-MEL-5 TRPM1-promoter luciferase, 24 h; % of positive control, neutral wells = 0; activation, % at 12.5 µM; 300,000 compounds, 0.75% hits; AID 588334, 2011;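 active means mean activation of at least 80% with every replicate also reaching 80%; inconclusive means mean reaches 80% but some replicate falls short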;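 further: 0% = neutral control wells and 100% = parthenolide positive control wells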
esBAF inh – Bmi1 luciferase reporter increase in mESCs, primary screen, esBAF inhibitor project, mouse ES cells, Bmi1 luciferase knock-in, single point; 24 h; 100% = twice the neutral-well signal; reporter increase, % at 12.5 µM; 350,000 compounds, 2% hits; in the data active means activation above about 40%; inconclusive means no clear call, values can overlap the other calls;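 further: 0% = median of the plate's neutral control wells and 100% = double that signal; a rise in the Bmi1 reporter signal indicates esBAF inhibition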
Wnt bcat act – Wnt/beta-catenin pathway activators, primary screen, cell-based, plate reader, single point. Wnt/beta-catenin reporter cell assay, activator. AID 743398, 2014. 300,000 compounds, 1.2% hits. activation, % at 9.35 µM; in the data active means activation above about 30%, passing the limit was not always enough; inconclusive means no clear call, values can overlap the other calls;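 further: 0% = neutral control wells and 100% = positive control wells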
miR122 inh – miR-122 Renilla sensor signal increase in Huh7, primary screen, miR-122 inhibitor project, cell-based, single point, plate reader; Huh7 miR-122 Renilla luciferase sensor, 48 h; neutral wells = 0, positive control = 100; activation (reporter increase), % at 12.5 µM; 340,000 compounds, 0.3% hits;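 active means mean replicate activation score at least 90 and every replicate individually at or above 90; inconclusive means only one of the two criteria met; inactive means neither criterion met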;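 further: higher luciferase means less miR-122 activity so hits act as miR-122 inhibitors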
Active calls of the source: *; ? = inconclusive; . = no result shown; ! = not confirmed by another sample; [ ] = another dose, or the depositor's remark.

SMILES	Env fusion inh	MITF TRPM1 HTS	esBAF inh	Wnt bcat act	miR122 inh
O=C(/C=C\Nc1ccc2c(c1)OCO2)c1ccc(Cl)s1	-208.0	53.6	51.9*	0.5	-1.7
COC(=O)C[C@@H]1CC[C@H]2[C@@H](COC[C@H](O)CN2C(=O)Nc2cccc(F)c2)O1	-5.9[16.7 µM]	.	20.2	.	1.6[16.7 µM]
Cc1ccc(OC(C)C(=O)Nc2ccncc2)cc1 (configuration not stated)	18.2	-5.1	-8.9	-3.7	-5.3
COc1ccc2[nH]c(=O)c(CNc3ccccc3C)cc2c1	-18.1	16.1	.	38.9*	.
CCCCSc1ncc(C(=O)OCC)c(N)n1	.	112.3*	32.1	.	2.2
CC1CCN(C(=O)c2ccc(-c3ccccc3Cl)o2)CC1	-136.8	109.8*	?	44.4*	.
COCC(=O)Nc1ccc2c(c1)C(=O)N(C)C[C@H](OC)[C@H](C)CN(Cc1cc(F)ccc1F)[C@@H](C)CO2	6.9[16.7 µM]	.	-2.2	.	.
Cc1cc(NC(=O)CSc2nc3ccccc3cc2C#N)no1	-13.6	59.6	34.1	8.8	-3.0
C[C@H](CO)N1C[C@H](C)[C@@H](CN(C)C(=O)CN(C)C)Oc2cc(C3=CCCC3)ccc2S1(=O)=O	-1.8[16.7 µM]	.	2.7	.	4.3[16.7 µM]
Cc1noc(C)c1NC(=O)Nc1cccc2c1O[C@H](CN(C)Cc1ccncc1)[C@@H](C)CN([C@H](C)CO)C2=O	10.8[16.7 µM]	.	1.1	.	22.8[16.7 µM]
O=S(=O)(Nc1cccc(-c2ccc(N3CCCCCC3)nn2)c1)c1ccc(F)cc1	-52.9	62.7	56.0*	17.0	3.1
O=C(NCCOc1ccccc1F)C1CC(=O)N(Cc2ccccc2)C1 (configuration not stated)	9.5	1.4	-12.2	34.4*	2.3
CC(C)Oc1cc(NC(=O)CSCC(=O)Nc2cccc(C(F)(F)F)c2)c(Cl)cc1Cl	61.8*	5.1	-4.5	.	2.2
CC(=O)c1ccc(OCCCC(=O)Nc2cc(S(=O)(=O)N(C)C)ccc2C)cc1	18.1	-11.0	.	1.0	.
CC(/C=C/c1ccccc1)=N\Nc1ccccc1[N+](=O)[O-]	-29.3	42.0	44.1*	4.5	-3.5
C[C@@H]1CCCCO[C@@H](CN(C)Cc2ccc(C(F)(F)F)cc2)[C@@H](C)CN([C@@H](C)CO)C(=O)c2cc(NS(C)(=O)=O)ccc2O1	-19.3[16.7 µM]	.	-1.3	.	5.8[16.7 µM]
CC(C)c1ccc(NC(=O)c2ccc(Br)o2)cc1	-263.3	89.4*	.	.	6.4
Nc1c(C(=O)Nc2ccccc2Cl)nnn1-c1ccc2c(c1)OCCO2	-128.7	132.3*	32.4	18.4	.
COc1ccc(C(=O)CCc2ccccc2)cc1	-36.5	98.3*	48.5*	13.7	-2.4
COc1ccc(NC(=S)NCCCN2CCN(C3CCCCC3)CC2)cc1	62.8*	-7.8	3.3	-1.5	-2.1
CCC(C)(C)c1ccc(OCCCC[n+]2cccc(C)c2C)c(C(C)(C)CC)c1	99.2*	.	.	-13.7	-23.8
O=C(CSc1nnc(C2CC2)n1C1CC1)c1ccc(Br)s1	-19.0	71.2	56.4*	32.6*	9.1
CCOC(=O)c1cccc(NS(=O)(=O)c2c(C)[nH]c(=O)[nH]c2=O)c1	15.4	6.5	-3.0	.	-2.2
Cc1ccc(OCc2ccccc2C)c([N+](=O)[O-])n1	2.9	27.3	10.9	1.5	.
CCC(=O)N(Cc1ccco1)Cc1cc2cccc(C)c2n2nnnc12	-2.3	-1.5	.	46.2*	-12.1
SMILES	Env fusion inh	MITF TRPM1 HTS	esBAF inh	Wnt bcat act	miR122 inh
C[C@H]1CCCCO[C@H](CN(C)C(=O)Nc2ccc(C(F)(F)F)cc2)[C@@H](C)CN([C@@H](C)CO)C(=O)c2cc(NC(=O)Nc3ccccc3)ccc2O1	63.5*[16.7 µM]	.	-3.4	.	-5.0[16.7 µM]
Cc1ccccc1C1=NC(c2ccc(F)cc2F)ON1 (configuration not stated)	.	60.8	47.7*	.	-1.7
COc1ccc(C2CC(c3ccc4ccccc4c3)=NN2C(=O)COC(=O)C2CCC(=O)N2)cc1 (configuration not stated)	-105.0	74.7	.	45.4*	.
O=C(CN1CCCC1)Nc1nc(-c2ccc3c(c2)CCN3C(=O)c2ccccc2F)cs1	.	9.3	20.3	.	-7.5
Cc1ccc(CNC(=O)COC(=O)C2CCN(S(=O)(=O)c3cccs3)CC2)cc1	1.8	-2.5	2.3	95.8*	-6.2
COc1ccc(NS(=O)(=O)c2cc(NC(=O)c3ccc(=O)[nH]c3)ccc2N2CCCC2)cc1	-57.1	-9.4	.	-6.4	154.6*
C[C@@H]1CN([C@@H](C)CO)C(=O)c2cc(NC(=O)Nc3ccc4c(c3)OCO4)ccc2O[C@@H](C)CCCCO[C@H]1CN(C)Cc1ccc(C(F)(F)F)cc1	61.2*[16.7 µM]	.	-2.0	.	-9.5[16.7 µM]
COc1ccc(S(=O)(=O)Nc2ccc3c(c2)CC(=O)N([C@@H](C)CO)C[C@H](C)[C@H](CN(C)S(=O)(=O)c2ccc(C)cc2)O3)cc1	96.0*[16.7 µM]	.	-5.2	.	-7.8[16.7 µM]
O=c1[nH]c(Cc2cccs2)nc2scc(-c3ccc(Cl)cc3)c12	-25.6	94.2*	72.2*	20.4	-1.4
Cc1occc1C(=O)N/N=C/c1c[nH]c2ccccc12	.	56.2	50.0*	1.4	8.7
Cn1cccc1C(=O)OCc1cc(Cl)cc2c1OCOC2	-77.1	68.6	36.9	72.7*	9.4
CCC(=O)N[C@H]1CC[C@@H](CCn2cc(CN(C)C)nn2)O[C@@H]1CO	2.3[16.7 µM]	.	4.6	.	.
CN(C)CCOC(=O)NC12CC3CC(CC(C3)C1)C2	14.2	3.8	.	-1.6	.
Cc1noc(C)c1NC(=O)N(C)C[C@H]1OCCCC[C@@H](C)Oc2ccc(NC(=O)NC3CCCCC3)cc2C(=O)N([C@H](C)CO)C[C@@H]1C	-10.3[16.7 µM]	.	1.2	.	16.1[16.7 µM]
Cn1cc(/C=C2/SC(=O)N(c3ccccc3)C2=O)c2ccccc21	14.2	47.7	.	-2.2	14.0
C[C@@H]1CN([C@H](C)CO)C(=O)c2cc(C#CCN(C)C)cnc2O[C@@H]1CN(C)Cc1ccc(F)cc1	13.0[16.7 µM]	.	1.6	.	-0.7[16.7 µM]
O=C(COC(=O)c1cccc(-n2cnnn2)c1)c1ccc(Br)cc1	-18.5	21.8	48.8*	23.2	4.2
Cc1cc(C(=O)Nc2ccc(Br)cc2)cs1	-44.3	30.4	.	45.0*	.
CCCN1C(=O)c2ccc(C(=O)Nc3nccs3)cc2C1=O	-3.4	.	43.3*	3.5	0.7

Bioassay records (PubChem BioAssay)
